# Test results: patent publication US20220289795, “EFFICIENT METHOD FOR PREPARING PPR PROTEIN AND USE OF THE SAME” (EditForce, Inc., published 2022)
# Molecular target: T1, NL_v2_PPR7 (Artificial Sequence)
# T1 chain: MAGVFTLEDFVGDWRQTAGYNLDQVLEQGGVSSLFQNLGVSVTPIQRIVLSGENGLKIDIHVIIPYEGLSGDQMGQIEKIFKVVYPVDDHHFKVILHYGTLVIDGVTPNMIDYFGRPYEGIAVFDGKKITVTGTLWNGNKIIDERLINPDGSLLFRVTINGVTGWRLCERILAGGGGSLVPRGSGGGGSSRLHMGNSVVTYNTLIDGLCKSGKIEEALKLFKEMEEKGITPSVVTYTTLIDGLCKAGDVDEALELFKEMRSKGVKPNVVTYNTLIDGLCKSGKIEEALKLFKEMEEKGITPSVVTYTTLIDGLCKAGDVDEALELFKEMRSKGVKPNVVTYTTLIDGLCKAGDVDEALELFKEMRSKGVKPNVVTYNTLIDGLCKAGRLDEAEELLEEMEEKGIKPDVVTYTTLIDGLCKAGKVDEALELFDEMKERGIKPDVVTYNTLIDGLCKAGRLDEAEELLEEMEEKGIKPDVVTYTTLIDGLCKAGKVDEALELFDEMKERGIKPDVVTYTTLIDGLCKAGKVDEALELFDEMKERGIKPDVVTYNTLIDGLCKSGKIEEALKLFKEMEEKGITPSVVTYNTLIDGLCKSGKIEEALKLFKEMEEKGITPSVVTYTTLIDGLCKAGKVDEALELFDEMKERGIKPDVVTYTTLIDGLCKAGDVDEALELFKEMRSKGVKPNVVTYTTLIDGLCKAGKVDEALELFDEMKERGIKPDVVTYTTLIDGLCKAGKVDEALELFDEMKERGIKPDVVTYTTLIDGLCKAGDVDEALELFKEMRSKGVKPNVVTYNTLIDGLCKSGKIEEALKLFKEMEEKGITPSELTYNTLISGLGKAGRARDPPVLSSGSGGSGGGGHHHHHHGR
# Test: RPB-ELISA
# Conditions: tags: N-terminal luciferase, C-terminal 6xHis; label: 5'-biotin; ssRNA
# Procedure: RNA probes consisting of a designed 30-base sequence containing 18 bases of the target sequence and modified by biotinylation at the 5′ end (RNA_1, RNA_2, RNA_3, RNA_4, and RNA_5, SEQ ID NOS: 61 to 65) were synthesized (Grainer). To a streptavidin-coated plate (Thermo fisher), the 5′-end biotinylated RNA probes were added, reaction was allowed at room temperature for 30 minutes, and the plate was washed with a lysis buffer (20 mM Tris-HCl, pH 7.6, 150 mM NaCl, 5 mM MgCl₂, 0.5% NP-40, 1 mM DTT, 0.1% BSA). For background measurement, wells to which RNA was not added, but 100 μL of the lysis buffer, 1 μL of 100 mM DTT, and 1 μL of 40 unit/4 RNase inhibitor (Takara, 2313A) were added were also prepared. Then, 200 μL of a blocking buffer (20 mM Tris-HCl, pH 7.6, 150 mM NaCl, 5 mM MgCl₂, 0.5% NP-40, 1 mM DTT, 1% BSA) was added, and the plate surface was blocked at room temperature for 30 minutes. Then, 100 μL of E. coli lysate containing luciferase-fused PPR protein having a luminescence level of 1.5×10⁸ LU/μL was added to each well, and the binding reaction was allowed at room temperature for 30 minutes. The well was washed 5 times with 200 μL of a washing buffer (20 mM Tris-HCl, pH 7.6, 150 mM NaCl, 5 mM MgCl₂, 0.5% NP-40, 1 mM DTT). […] The background (luminescence signal value obtained with adding the PPR protein and without adding RNA) was subtracted from the luminescences of the samples to which a solution containing each RNA and PPR protein was added, and the obtained values were used as the binding powers between the PPR protein and RNA.
# By using the v2 motif, PPR proteins for 23 kinds of target sequences (T_1 to T_3, and T_5 to T_24, SEQ ID NOS: […]) were prepared (NL_v2_PPR1 to 3, and NL_v2_PPR5 to 24, SEQ ID NOS: 56 to 58 and 70 to 88), and RPB-ELISA was used to analyze bindings of all the combinations. The experimental method was the same as that used in Example 3.
row,Sequence,binding signal [log2 luminescence]
1,GGUGGUGAGGCCCUGGGC,21.4
2,GUCAGAGGGUUCUGGAUU,21.1
3,GGUUAGAGAUACAGUGUG,20.6
4,GACUCAGGAAUCGGCUCU,20.5
